An excerpt weighted towards active compounds, which were near 2.9% of everything screened.
HEK293 tox = cytotoxic in the GLP-1 receptor inverse agonist counter-screen; 410,000 compounds, 0.13% hits; AID 624418; HEK293 cAMP-luciferase reporter cells, luminescence, 24 h; Potency, µM (highest dose often 38.3 µM), for inactives: at the top dose activity change, negative = inhibition, most hits filed as inhibitors;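 note: loss of luciferase light is scored as toxicity; potency is the fitted concentration of half-maximal effect; % is set by controls: 0 for no effect and ±100 for the full control effect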
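A 23 nL compound transfer followed 12 hours of cell culture at 37 deg C; exposure then lasted 24 hr. Luciferase assay detection reagent was dispensed and plates read for luminescence after a 12 min room-temperature wait.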
ClpP mod = qHTS Assay for Activators of ClpP; ATP-dependent Clp protease proteolytic subunit (Bacillus subtilis (strain 168)), P80244; purified B. subtilis ClpP, FRET peptide cleavage, 20 min; Potency, µM (doses to about 57.5 µM), without a hit: top-dose activity change, negative = active; 340,000 compounds, 1.9% hits; active = well fitted falling curve with a large enough effect; inconclusive = small, poorly fitted or top-dose-only effect; inactive = no such curve, though single readings can be large or run the other way; note: potency is the fitted concentration of half-maximal effect; the source files actives as falling curves though it sought activators and does not explain the sign; nearly all actives have a fitted effect of over 65% in size
Target sequence (P80244 whole entry, looked up): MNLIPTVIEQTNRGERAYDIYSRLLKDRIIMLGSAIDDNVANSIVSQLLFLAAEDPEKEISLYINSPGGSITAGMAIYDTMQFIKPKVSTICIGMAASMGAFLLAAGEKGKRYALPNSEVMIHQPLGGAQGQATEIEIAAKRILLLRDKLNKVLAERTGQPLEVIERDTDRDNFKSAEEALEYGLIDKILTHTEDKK
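Purified B. subtilis ClpP, 10 microg/mL final in Tris/HCl pH8 with KCl, BSA, glycerol and Tween-20, cleaved an Abz/nitrotyrosine-quenched decapeptide. Fluorescence (ex 320, em 430) was read at 0 and 20 min at room temperature. Delta was normalized to 5.8 microM ADEP and DMSO/no-enzyme controls.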
p53 reactivator = re-activators of mutant p53 | H1299 p53-A138V BP100-luciferase reporter, luminescence, 24 h | 320,000 compounds, 0.063% hits | Potency, µM (top dose mostly 92.2 µM), inactives show top-dose activity change, positive = activation, most hits filed as activators; note: potency is the fitted concentration of half-maximal effect; % of control where 0% means no effect; nearly all actives have a fitted effect of over 45% in size
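p53-null H1299 cells stably carrying temperature-sensitive p53-A138V and a BP100-luciferase reporter were pinned with compounds (4-point, 1:5 series) and held 24 hrs at 37 deg C. Luminescence was read 10 min after detection reagent.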
GLP-1R agonist = agonists of human GLP-1 receptor; 380,000 compounds, 0.007% hits; AID 624172; Potency, µM (titrated, usually from 45.6 µM), inactives show top-dose activation, usual class: activators; P43220; HEK293 GLP-1R CRE-luciferase, luminescence, 4-6 h; cells express a hypersensitive GLP-1R form; note: potency is the fitted concentration of half-maximal effect; % of control where 0% means no effect
Target sequence (P43220 whole entry, looked up): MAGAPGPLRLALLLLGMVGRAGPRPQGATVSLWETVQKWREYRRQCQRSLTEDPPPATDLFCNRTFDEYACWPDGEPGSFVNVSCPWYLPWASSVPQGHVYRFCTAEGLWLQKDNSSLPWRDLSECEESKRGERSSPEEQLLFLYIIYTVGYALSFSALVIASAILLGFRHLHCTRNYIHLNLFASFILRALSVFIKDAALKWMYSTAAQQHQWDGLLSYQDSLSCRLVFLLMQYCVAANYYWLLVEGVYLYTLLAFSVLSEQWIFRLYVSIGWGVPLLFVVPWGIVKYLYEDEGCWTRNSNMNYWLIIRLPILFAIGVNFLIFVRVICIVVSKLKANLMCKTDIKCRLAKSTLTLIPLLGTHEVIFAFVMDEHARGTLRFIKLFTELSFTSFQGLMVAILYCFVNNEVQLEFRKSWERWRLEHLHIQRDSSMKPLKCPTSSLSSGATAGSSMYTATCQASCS
LDHA block = inhibitors of human lactate dehydrogenase A; 480,000 compounds, 0.15% hits; AID 1347041; activity change, % (values are at about 110 or 230 µM); P00338; purified LDHA, NADH/diaphorase-resazurin fluorescence; active compounds read low; in the data active = activity change below about -30%; inconclusive = mostly about -25% to -30%;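 note: plate controls were DMSO wells for no effect and wells without enzyme for full effect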
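Human LDH5 at 2 nM final in Tris HCl pH 7.4 with 0.06 mM NADH and 0.2 mM pyruvate, reacted 5 minutes at room temperature. Remaining NADH coupled via diaphorase/resazurin; resorufin fluorescence read at 0 and 20 minutes, normalized to enzyme-free and DMSO wells.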
GLP-1R inv ag = acts as inverse agonist at human GLP-1 receptor; P43220; 410,000 compounds, 1.6% hits; Potency, µM (top dose mostly 38.3 µM), for inactives: top-dose activity change, negative = inhibition, hits mostly inhibitors; HEK293 GLP-1R CRE-luciferase, luminescence, 24 h; GLP-1R form is constitutively active; note: potency is the fitted concentration of half-maximal effect; % is set by controls: 0 for no effect and ±100 for the full control effect; nearly all actives have a fitted effect of over 55% in size
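Constitutively active GLP-1R drives a cAMP-responsive luciferase in stably transfected HEK293 cells; test compounds are added after overnight (12 h) attachment and left 24 hr, and signal loss in luminescence marks inhibition.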
* hit, by the source's call; i = inactive; ? = inconclusive; . = no result shown; [ ] = dose if it differs, or a comment. Unless noted, calls come from the whole dose curve; as a rule, active = well fitted curve in the direction sought with a large enough effect; inconclusive = small, poorly fitted or top-dose-only effect, or another doubt; inactive = no such curve, though single readings can be large; an effect the other way counts as inactive or inconclusive.

SMILES	HEK293 tox	ClpP mod	p53 reactivator	GLP-1R agonist	LDHA block	GLP-1R inv ag
CCOc1ccc(NC(=O)CSC2=Nc3ccccc3C3=NC(CC(=O)NCc4ccco4)C(=O)N23)cc1 (centres undefined)	-5%	-3%	.	.	1	?
O=C(NCCO)c1ccc(Oc2ccc(C(F)(F)F)cc2[N+](=O)[O-])cc1	12%	.	-5%	1%	-1	10%
CC1(C)Cc2cccc(OCC(=O)OCC(=O)Nc3ccc(C(N)=O)cc3)c2O1	5%	25µM*	-2%	-4%	-9	5%
COc1cc(Nc2ccc(S(N)(=O)=O)cc2)c([N+](=O)[O-])nc1[N+](=O)[O-]	-7%	-1%	.	4%	1	13%
CCOC(=O)c1ccc(NC(=O)N2CCN(c3ccccn3)CC2)cc1	-24%	22µM*	-3%	6%	-3	?
COc1ccc(-c2[nH]c3ccccc3c2SCCNC(=O)c2cc3ccccc3oc2=O)cc1	-16%	-1%	4%	-2%	-7	?
Cc1cccc(NC(=O)C(c2ccccc2Cl)N2CCOCC2)c1 (centres undefined)	-1%	.	2%	2%	-2	?
COCCn1cc(C(=O)NCc2cccs2)c2c3ccccc3n(C)c2c1=O	-11%	20µM*	14%	-2%	-2	1%
CN(C)S(=O)(=O)N1CCC(Oc2cccc(C(=O)NCCC3=CCCCC3)c2)CC1	-25%	25µM*	7%	-14%	-9	10µM*
CC1COC(=O)C(NNc2ccc(Cl)c(Cl)c2)=N1 (centres undefined)	?	-6%	7%	-1%	0	2.2µM*
Oc1ccc(COCc2ccccc2)c2cccnc12	7%	4%	?	0%	6	10µM*
Cc1ccc(Cl)cc1NC(=O)c1cc2ccccc2cc1O	-8%	-2%	22%	-3%	0	?
CCC(/C=C1\Sc2ccc(OC)cc2N1CC)=C\c1sc2ccc(OC)cc2[n+]1CCCS(=O)(=O)[O-]	-31%	-2%	-1%	-6%	3	-29%
CCCCCOc1ccc(Br)cc1CSC(=N)N	10µM*	-3%	-21%	-5%	-7	?
O=C(Nc1ccc(F)cc1F)c1sccc1SCc1cccc(C(F)(F)F)c1	-3%	-7%	11%	-5%	4	10µM*
Cc1cc(-c2ccc(C(C)C)c(S(=O)(=O)N3CCN(c4ccccc4)CC3)c2)on1	-9%	.	5%	15%	0	?
Cc1ccc(NC(=S)c2nc3ccccc3s2)cc1	?	-2%	7%	-30%	-8	?
Cc1cc(N2CCN(C)CC2)nc2ccc(NC(=O)c3ccc(Br)o3)cc12	?	-5%	12%	8%	0	?
CCOC(=O)Cc1cc(-c2ccc(OC)cc2)nc2ccc3ccccc3c12	6%	8.9µM*	9%	-2%	-4	-8%
COCCn1c(=O)[nH]c2cc(C(=O)NCC3CCCO3)ccc2c1=O (centres undefined)	59%	28µM*	1%	-5%	-3	2%
COC(=O)c1nnn(-c2nonc2N)c1CSc1ccccn1	-15%	1%	0%	-2%	1	-10%
Cc1c(C(=O)N/N=C/c2ccc(N(C)C)cc2)[nH]c2ccc(Cl)cc12	63%	32µM*	0%	8%	-2	0%
CCCS(=O)(=O)Nc1cccc(-c2cn3c(n2)SCC3)c1	-6%	-7%	-6%	-2%	-7	-23%
COc1cccc(CN(C)C(c2ccccc2)c2ccccc2)c1OC	27%	.	5%	2%	2	?
COc1ccc(-n2nc3c(c2NC(=O)C(C)Oc2ccccc2)CS(=O)C3)cc1 (centres undefined)	-12%	32µM*	0%	6%	3	15%
SMILES	HEK293 tox	ClpP mod	p53 reactivator	GLP-1R agonist	LDHA block	GLP-1R inv ag
CCN(CC)CCNC(=O)c1cn(CC)c2cc(N3CCN(C)CC3)c(F)cc2c1=O	-2%	4%	-3%	0%	1	-22%
O=C(c1ccco1)N1CCN(C(=O)c2cc3cc([N+](=O)[O-])ccc3oc2=O)CC1	?	3%	0%	0%	0	-15%
O=C(CSc1nnc(CCCN2C(=O)c3cccc4cccc(c34)C2=O)n1-c1ccccc1)NCCCO	4%	?	-13%	16%	4	109%
CC(C)c1ccc(N2CCN(C(=O)c3ccccc3NC(=O)/C=C\C(=O)O)CC2)cc1	-14%	-2%	0%	-18%	5	?
Cc1[nH]c2ccccc2c1/C=N/NC(=O)c1cccc(S(=O)(=O)Nc2cccc(C(F)(F)F)c2)c1	?	-4%	2%	0%	-9	13µM*
O=C(Cn1c(-c2cccs2)cc2cc(Cl)ccc21)NCc1ccccc1	0%	28µM*	.	.	-6	?
CCCc1nc2ccccc2n1CC(O)c1cccc(Br)c1 (centres undefined)	.	.	.	.	3	.
CCOC(=O)C1(Cc2ccccc2C)CCCN(C(=O)c2sccc2C)C1 (centres undefined)	1%	0%	-8%	4%	0	10µM*
CC(=O)c1ccc(NC(=O)CCc2c(C)nc3ncnn3c2C)cc1	-10%	28µM*	22%	1%	-4	17%
CCN(CC(=O)NC(C)C)Cc1nc2sc3c(c2c(=O)[nH]1)CCC3	?	13µM*	0%	1%	-3	0%
CSc1ccc(/C=C/C(=O)c2ccc(NC(=O)C(C)C)cc2)cc1	?	-22%	-30%	-12%	-12	10µM*
CCOc1ccc(C(=O)NCC(=O)OCc2c(F)cccc2Cl)cc1	-15%	28µM*	5%	2%	1	-4%
O=C(NCc1ccc(F)cc1)c1ccccc1OCc1ccccc1	4%	-2%	-1%	20%	-8	10µM*
Cc1ccc(CNC(=O)c2ccccc2N)cc1	5%	28µM*	3%	10%	-2	-11%
O=C(COC(=O)CNC(=O)c1ccc(Br)o1)Nc1ccc2c(c1)OCCO2	8%	-1%	-1%	27%	-8	14%
COc1ccc(S(=O)(=O)N2CCC(N3CCN(c4ccccc4OC)CC3)CC2)cc1	2%	.	-2%	7%	-32*	-13%
Cn1c(N)c(C#N)c(C#N)c1-c1ccccc1	-9%	-30%	18%	-7%	-7	3%
Cc1cc2c(nn1)CCC/C2=N\O	13%	18µM*	13%	-8%	-2	-3%
Cc1cc(C)n(-c2ccc(C(=O)Nc3ccc(S(=O)(=O)NCc4ccco4)cc3)cc2)n1	-25%	-1%	-8%	-16%	-2	11µM*
COc1cc(CNCc2ccc(SC)cc2)cc(OC)c1	-1%	-1%	8%	10%	-31*	-28%
COc1ccc(C(=O)/C=C/c2ccc(N)cc2)cc1	.	.	.	.	5	.
CC(C)c1nnc(NC(=O)CCC(=O)N2CCN(C3CCCCC3)CC2)s1	9%	-1%	-5%	-3%	-4	0%
Cc1c(C(=O)N2CCN(c3ncccn3)CC2)sc2nc3n(c(=O)c12)CCCC3	-4%	28µM*	.	-3%	-2	6%

Bioassay records: PubChem, National Center for Advancing Translational Sciences (NCATS)
